ELG1 repair inh – inhibitors of ELG1-dependent DNA repair in HEK293T cells; HEK293T ELG1-luciferase reporter, luminescence, 16 h; DNA damage induced by 5-fluorouridine; Potency, µM (highest dose often 46.1 µM), actives largely listed as inhibitors; 2.3% of 330,000 active; further: nearly all actives have a fitted effect of over 55% in size
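Overnight (16 hr) co-exposure of 2,000 cells/well to 5-fluorouridine and compound at 37 °C preceded detection. Luciferase was quantified via ONE-Glo luminescence; loss of signal denotes inhibition.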
NPC1 prom act – activators of NPC1 promoter; Huh7 NPC1 promoter luciferase reporter, 24 h; Potency, µM (top dose mostly 9.22 µM), actives largely listed as activators; 2.4% of 320,000 active; AID 485313; further: nearly all actives have a fitted effect of over 60% in size
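Huh7 reporter cells (NPC1 promoter driving luciferase) are dosed with compound for 24 h at 37 °C, 5% CO2; luciferase detection reagent is then added and luminescence measured after 10 min at ambient temperature.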
Rab9 promoter act – activators of Rab9 promoter | Potency, µM (doses to about 9.22 µM), actives largely listed as activators | Huh7 Rab9 promoter-luciferase reporter, luminescence, 24 h | 2.8% of 320,000 active; further: nearly all actives have a fitted effect of over 60% in size
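Cell-based reporter: Huh7 stable for Rab9 promoter-driven luciferase, plated in reduced-serum medium with 10% FBS at 1500 cells/well, compound-treated 24 h at 37 °C, luminescence read after 10 min reagent.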
SMN2 splice up – increases expression of the SMN2 splice variant. Potency, µM (top dose mostly 46.1 µM), actives largely listed as activators. AID 1458. 2.8% of 210,000 active. HEK293 SMN2-luciferase splicing reporter, luminescence, 30-36 h; further: nearly all actives have a fitted effect of over 55% in size
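HEK293 cells carry an SMN2 minigene-luciferase reporter in which exon 7 inclusion puts luciferase in frame. Cells were seeded at 2000 cells/well, attached for 10-12 hours, then exposed to compounds for 30-36 hours at 37C before ONE-Glo luminescence.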
FLuc counter – firefly luciferase modulation, counter-screen for miR-21 project. P08659. purified FLuc, Km substrates, luminescence inhibition. Potency, µM (highest dose often 57.5 µM), actives largely listed as inhibitors. 6.9% of 360,000 active; further: nearly all actives have a fitted effect of over 55% in size
Target sequence (P08659 whole entry, looked up): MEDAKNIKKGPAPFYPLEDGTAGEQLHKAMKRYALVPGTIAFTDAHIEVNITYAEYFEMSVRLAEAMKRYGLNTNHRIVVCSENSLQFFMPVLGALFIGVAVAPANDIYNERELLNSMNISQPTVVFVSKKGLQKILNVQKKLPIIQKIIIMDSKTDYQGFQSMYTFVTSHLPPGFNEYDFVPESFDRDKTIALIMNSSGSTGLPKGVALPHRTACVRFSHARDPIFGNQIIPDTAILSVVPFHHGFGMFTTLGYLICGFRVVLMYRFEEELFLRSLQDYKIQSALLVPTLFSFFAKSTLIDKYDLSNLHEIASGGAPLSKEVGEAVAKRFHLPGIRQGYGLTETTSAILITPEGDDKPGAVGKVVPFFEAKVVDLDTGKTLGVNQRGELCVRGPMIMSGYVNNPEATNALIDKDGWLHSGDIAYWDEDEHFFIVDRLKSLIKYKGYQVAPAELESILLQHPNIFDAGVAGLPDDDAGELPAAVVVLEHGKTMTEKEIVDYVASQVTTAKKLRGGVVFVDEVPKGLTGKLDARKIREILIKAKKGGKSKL
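Purified P. pyralis luciferase (10nM final) with 10uM D-luciferin and 10uM ATP (Km levels) in 50mM Tris acetate pH 7.5, 10mM Mg acetate, 0.01% Tween-20, 0.05% BSA; qHTS 6-point titration, ~60 µM downward; luminescence read.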
ELG1 genotox – genotoxicity induction in ELG1-luciferase HEK293T cells. HEK293T ELG1-luciferase reporter, luminescence, 16 h. Potency, µM (titrated, usually from 46 µM), most hits filed as activators. 1.3% of 330,000 active. AID 504466; further: nearly all actives have a fitted effect of over 60% in size
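Quantitative HTS format in 1536-well plates. HEK293T ELG1-luciferase reporter cells receive test compound and are incubated 16 hr at 37 °C, 5% CO2; ONE-Glo added, 30 min room temperature, then luminescence read.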
Hits are given with their value; – = inactive; ? = inconclusive; · = not tested or not shown; [ ] = dose if it differs, or a comment. In the library only some 9.2% were active in any assay of this set; here they are far more common. The call rests on the fitted dose curve; in most records, active means well fitted curve in the direction sought with a large enough effect; inconclusive means small, poorly fitted or top-dose-only effect, or another doubt; inactive means no such curve, though single readings can be large; an effect the other way counts as inactive or inconclusive.

SMILES	ELG1 repair inh	NPC1 prom act	Rab9 promoter act	SMN2 splice up	FLuc counter	ELG1 genotox
Cc1ccc(Oc2ccc(NC(=O)c3ccco3)cc2)cc1	?	3.16µM	?	–	26.9µM	?
CCCCn1c(SCC(=O)c2ccc3c(c2)NC(=O)CO3)nc2cc(S(N)(=O)=O)ccc21	16.4µM	–	–	–	–	–
C=CCNC(=O)c1ccccc1NC(=O)Nc1ccccc1	–	–	–	–	19µM	–
CC(=O)N(\C=C/C=C/C=C1\Sc2ccccc2C1=O)c1ccccc1	?	–	–	–	7.57µM	–
CCOc1cc(/C=C(\C#N)C(=O)Nc2ccc(S(N)(=O)=O)cc2)ccc1OCCN1CCOCC1	–	?	–	·	–	–
CN(C)S(=O)(=O)c1cccc(NC(=O)COC(=O)/C=C/c2ccc3c(c2)OCO3)c1	–	–	–	–	12µM	–
CCOC(=O)CSc1nnc(-c2c[nH]c3ccccc23)o1	–	–	–	·	19µM	–
COc1cccc(-c2csc(NC(=O)C3CC3)n2)c1	?	?	?	–	11µM	12µM
CC(=O)c1ccc(NC(=O)COC(=O)Cn2cnc3ccccc32)cc1	?	·	·	·	·	–
Cc1ccc(-c2ccc(SCC(=O)NCC3CCCO3)nn2)cc1 (stereo not drawn)	–	–	–	–	16.9µM	–
Cc1cccc(C)c1NC(=O)CN(C)C(=O)CSC(=S)N1CCCC1	–	–	–	·	–	–
Cc1c(C=O)c2cc(OCc3ccccc3)ccc2n1C	?	?	4µM	·	15µM	?
COc1cc2c(cc1OC)OC(C)(C)C=C2	·	·	·	–	·	·
COc1ccc(NC(=O)c2ccc(S(=O)(=O)N(C)C)cc2)cc1	–	–	–	·	–	–
COc1cccc(C2C=C(c3ccc(OC)cc3OC)Nc3nnnn32)c1 (stereo not drawn)	18µM	–	–	–	?	–
CC(C)c1cccc(OCCCCN(C)C)c1	–	–	–	–	–	–
CN1CCC(Oc2ccccc2Sc2ccc(C(F)(F)F)cc2)CC1	–	–	–	–	–	–
O=C(CCCN1CCOCC1)c1ccc2c(c1)OCCO2	?	?	2µM	?	13µM	?
C/C(N)=C(/C#N)C(=O)CSc1nnc(-c2ccccc2Br)o1	?	0.45µM	0.4µM	2.8µM	0.85µM	2.6µM
O=S(=O)(NCc1nnc2ccccn12)c1ccc(F)cc1	–	–	–	·	–	–
CCCC(=O)N1CCN(c2ccc(NC(=O)c3ccc([N+](=O)[O-])o3)cc2Cl)CC1	?	–	–	–	–	–
CC1CCc2c(sc(NC(=O)COC(=O)C3CCCO3)c2C#N)C1 (stereo not drawn)	?	–	–	–	?	–
O=C(Nc1nc2c(F)cccc2s1)c1ccc2c(c1)OCCO2	·	·	·	·	0.54µM	·
CCc1nnc(NC(=O)c2csc3c2CCC(C)C3)s1 (stereo not drawn)	?	?	2µM	?	–	?
Cc1ccc(Cl)cc1N1CCN(C(=O)CCS(=O)(=O)c2cc(Br)cc3c2N(C(=O)C2CC2)CC3)CC1	·	·	·	–	–	·
SMILES	ELG1 repair inh	NPC1 prom act	Rab9 promoter act	SMN2 splice up	FLuc counter	ELG1 genotox
Cc1ccc(/C(N)=N/OC(=O)CCC2CCCCC2)cc1	?	–	–	–	19µM	–
COc1ccc(CC(=O)OCC(=O)N(C)C2CCS(=O)(=O)C2)cc1OC (stereo not drawn)	–	–	–	·	–	–
COc1ccc(CCN(C)C(=O)c2cc(-c3ccccc3)nc3ccc(C)cc23)cc1OC	?	?	–	·	2.4µM	?
CS(=O)(=O)Nc1ccc(C2=NN(C(=O)c3ccco3)C(c3ccco3)C2)cc1 (stereo not drawn)	?	–	–	·	?	–
COC(=O)C1C(=O)c2c([nH]c(C(=O)OC3CCCCCC3)c2C)CC1C (stereo not drawn)	?	?	?	?	?	18µM
O=C(Nc1ccc(F)cc1)N1CCN(C(=O)c2nsc3ccccc23)CC1	·	·	·	·	–	·
NC(=O)CSc1nc(C2CC2)nc2sc3c(c12)CCCC3	?	2.82µM	2.51µM	·	1.51µM	9.2µM
O=C(NCCCl)c1ccc(OCc2ccccc2)cc1Cl	?	?	1.6µM	13µM	?	–
Clc1ccc(CN2CCc3nc(Nc4ccc5c(c4)OCCO5)ncc3C2)cc1	·	·	·	·	–	·
CN(C)CCCNc1cc(C(C)(C)C)nc2c(-c3ccccc3)cnn12	?	3.55µM	3.98µM	·	8.49µM	?
CC1=NC(=O)C(N=Nc2ccccc2)N1c1ccccc1 (stereo not drawn)	?	–	3.55µM	15.8µM	?	?
CSc1nnc2c3c4c(sc3nc(-n3nc(C)cc3C)n12)COC(C)(C)C4	13µM	–	–	·	–	–
Cc1nnc(SCc2ccccc2)[nH]c1=O	–	–	–	·	?	–
COc1ccc(C(=O)Nc2c(C(C)(C)C)nn(C)c2C(C)(C)C)cc1	–	–	–	·	–	–
CCN(CC)S(=O)(=O)c1cc(NC(=O)CNc2cccc(S(=O)(=O)N3CCOCC3)c2)ccc1C	?	–	–	·	–	5.2µM
COc1cc(C(=O)OCC(=O)Nc2cc(C)on2)c([N+](=O)[O-])cc1OC	–	–	–	·	–	–
COc1ccccc1Nc1nnc(SCC(=O)N2CCCC2)s1	?	–	–	–	?	?
COc1ccc(NC(=O)CN2C(=O)C(C)(C)c3ccccc32)cc1Cl	·	·	·	·	–	·
COCCN(C(=O)COC(=O)Cc1c[nH]c2ccccc12)c1c(N)n(Cc2ccccc2)c(=O)[nH]c1=O	–	–	–	·	–	–
Nc1nc(NCc2ccco2)nc(N2CCCCC2)c1[N+](=O)[O-]	–	–	–	–	–	–
N=C1C(c2nc3ccccc3[nH]2)=C(O)CN1C1CCCCC1	?	3.16µM	2µM	·	?	?
CC(C)Oc1cccc(C(=O)C2CCCN(C(=O)c3ccc4c(c3)OCO4)C2)c1 (stereo not drawn)	–	–	–	·	–	–
COc1ccc(C(=O)Nc2ccccc2C(=O)N2CCCCCC2)cc1	–	?	–	·	–	–
Cc1cc(S(=O)(=O)C(CNC(=O)c2ccc(OC(C)C)cc2)c2cccs2)ccc1F (stereo not drawn)	·	·	·	·	–	·
COc1cccc(CNC(=O)Nc2cc(C(=O)NCc3cccc(F)c3)ccc2N2CCCC2)c1	·	·	·	·	–	·
SMILES	ELG1 repair inh	NPC1 prom act	Rab9 promoter act	SMN2 splice up	FLuc counter	ELG1 genotox
Cn1ccs/c1=N\C(=O)Nc1ccccc1	?	2.5µM	3.2µM	·	11µM	?
O=[N+]([O-])c1cccc(-c2nc(-c3ccccn3)no2)c1	?	0.71µM	0.4µM	·	4.8µM	?
O=C(CSc1nc2ccccc2o1)Nc1ccccc1	–	–	–	–	?	21µM
COc1ccc(/C=C(\C#N)C(=O)NCc2cccs2)cc1OC	–	–	–	–	–	–
COc1cccc(-c2nc3ccc(C(=O)NC(C)Cc4cccnc4)cc3o2)c1 (stereo not drawn)	?	2.2µM	2.8µM	·	9.5µM	?
C/C(=N\NC(=O)c1nnn(-c2nonc2N)c1-c1ccccc1)c1ccccc1O	1.8µM	–	–	·	–	–
CCOC(=O)c1cc2c(=O)n3ccccc3nc2n(Cc2ccco2)c1=NC(=O)c1ccc(OC)cc1OC	–	–	–	–	–	–

Assay outcomes: PubChem, National Center for Advancing Translational Sciences (NCATS)
